A selection: hits, their analogues and other compounds. The true share with any hit is near 19%.
IL-1B inflam inh – inhibitors of inflammasome signaling (IL-1 beta secretion). activity change, % at 57.5 µM. THP-1 LPS/ATP IL-1B secretion, AlphaLISA, 16 h; stronger effect = lower value. 360,000 compounds, 4.7% hits; in the data active means activity change below about -50%; inconclusive means mostly about -30% to -49%
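THP-1 cells pretreated 1 hr with compounds (up to 57.5 uM final), then stimulated with LPS (250 ng/mL final) plus ATP (1.25 mM final); secreted IL-1B measured by AlphaLISA after 16 hr, decreased signal indicating inhibition.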
Giardia kill – Giardia lamblia killing. Giardia lamblia trophozoite viability. activity change, % at 7.66 µM, hits read low. 340,000 compounds, 0.15% hits. AID 540267; in the data active means activity change below about -80%; inconclusive means between about -30% and that limit;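 further: parasites exposed to compound for two days anaerobically before the ATP read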
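Each well holds 100 Giardia trophozoites and compound. After two days (48 hrs) at 37 deg C in anaerobic conditions, ATP is quantified by luminescence.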
TDP1 cell CPT – growth inhibition of DT40 Tdp1-/-;hTDP1 cells with camptothecin (screen for TDP1 inhibitors) | chicken DT40 Tdp1-/-;hTDP1 cells + 20 nM CPT, ATP luminescence, 48 h | Potency, µM (highest dose often 46.2 µM), without a hit: top-dose activity change, negative = growth inhibition, hits mostly inhibitors | 420,000 compounds, 12% hits; further: potency means the concentration at half of the fitted maximal effect; nearly all actives have a fitted effect of over 55% in size
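Cell growth measured by CellTiter-Glo luminescence after a minimum 48 h, 37 C compound exposure with 20 nM CPT in Tdp1-knockout DT40 cells stably expressing hTDP1, seeded 400/well; qHTS titration format.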
TDP1 cell noCPT – qHTS for Inhibitors of human tyrosyl-DNA phosphodiesterase 1 (TDP1): qHTS in cells in absence of CPT; DT40 Tdp1-/- hTDP1 cells, no CPT, ATP luminescence, 48 h; Potency, µM (doses to about 46.2 µM), without a hit: top-dose activity change, negative = growth inhibition, usual class: inhibitors; 420,000 compounds, 15% hits; AID 686978, 2013; further: potency means the concentration at half of the fitted maximal effect; nearly all actives have a fitted effect of over 55% in size
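Growth of hTDP1-complemented DT40 Tdp1-knockout cells is measured by ATP luminescence after at least 48 hr compound exposure at 37 °C, with DMSO substituting for the 20 nM CPT used in the parallel screen.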
ELG1 DNA repair – ELG1-dependent DNA repair inhibition; Potency, µM (highest dose often 46.1 µM), for inactives: at the top dose activity change, negative = inhibition, usual class: inhibitors; HEK293T ELG1-luciferase reporter, luminescence, 16 h; DNA damage induced by 5-fluorouridine; 330,000 compounds, 2.3% hits; AID 504467; further: potency means the concentration at half of the fitted maximal effect; nearly all actives have a fitted effect of over 55% in size
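Step one: seed 2,000 cells per well. Step two: pin-transfer compound or DMSO alongside 5-fluorouridine. Step three: incubate 16 hr, 37 °C, 5% CO2. Step four: add ONE-Glo, wait 30 min, read luminescence.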
TDP1 inh – TDP1 (human) enzyme inhibition. recombinant TDP1, AlphaScreen DNA substrate cleavage. 350,000 compounds, 0.28% hits. AID 485290. Potency, µM (titrated, usually from 130 µM), inactives show at the top dose activity change, negative = inhibition, actives largely listed as inhibitors; further: potency means the concentration at half of the fitted maximal effect; nearly all actives have a fitted effect of over 40% in size
Target sequence (Q9NUW8 whole entry, looked up): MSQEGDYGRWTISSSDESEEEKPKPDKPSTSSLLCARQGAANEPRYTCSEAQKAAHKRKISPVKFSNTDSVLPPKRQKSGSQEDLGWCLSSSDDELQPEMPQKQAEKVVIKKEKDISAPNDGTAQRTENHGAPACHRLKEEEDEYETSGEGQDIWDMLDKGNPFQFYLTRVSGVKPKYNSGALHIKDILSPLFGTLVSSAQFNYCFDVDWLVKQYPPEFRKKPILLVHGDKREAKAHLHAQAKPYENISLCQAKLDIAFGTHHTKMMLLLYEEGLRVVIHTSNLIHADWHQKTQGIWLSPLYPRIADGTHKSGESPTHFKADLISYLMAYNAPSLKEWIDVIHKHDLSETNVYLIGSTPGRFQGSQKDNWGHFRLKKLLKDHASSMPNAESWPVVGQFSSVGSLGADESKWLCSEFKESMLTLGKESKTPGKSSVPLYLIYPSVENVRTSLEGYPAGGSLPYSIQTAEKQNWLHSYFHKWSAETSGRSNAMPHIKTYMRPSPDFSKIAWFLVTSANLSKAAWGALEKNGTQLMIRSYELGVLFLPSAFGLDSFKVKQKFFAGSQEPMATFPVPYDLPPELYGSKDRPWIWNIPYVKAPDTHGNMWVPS
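Here, a 5' biotin and 3' phosphotyrosine-FITC DNA oligonucleotide reports Tdp1 activity: intact substrate bridges AlphaScreen beads, while cleavage leaves a 3' phosphate and drops signal. All incubations at room temperature.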
* = called active by the depositor; u = inconclusive; x = no result given. Unless noted, the call rests on the fitted dose curve; in most records, active means well fitted curve in the direction sought with a large enough effect; inconclusive means small, poorly fitted or top-dose-only effect, or another doubt; inactive means no such curve, though single readings can be large; an effect the other way counts as inactive or inconclusive. On the % scale 0 is the no-effect control and ±100 the full control effect.

SMILES | IL-1B inflam inh | Giardia kill | TDP1 cell CPT | TDP1 cell noCPT | ELG1 DNA repair | TDP1 inh
C[C@H](CO)N1C[C@H](C)[C@@H](CN(C)C)Oc2c(NC(=O)Cc3ccccc3)cccc2C1=O | 52.6 | -4.7 | u | -24.1% | -3.7% | 0.5%
Cc1c(NC(=O)c2ccc([N+](=O)[O-])o2)cccc1-c1nc2ncccc2o1 | -103.1* | -92.0* | 18.4µM* | u | u | x
CCOC(=O)c1c(NC(=O)CSc2nc3cc(Cl)ccc3s2)sc(C(C)=O)c1C | x | x | x | x | -8.6% | 0.0%
S=C(NCc1ccco1)Nc1cc(Cl)c(Cl)cc1Cl | -51.8* | -1.9 | u | u | -7.9% | 3.0%
Nc1c2c(nc3sc4c(c13)CCCC4)-c1ccccc1CC2 | -88.4* | -9.6 | -20.0% | u | u | 0.0%
COc1cc(/C=N/Nc2ccc(C(F)(F)F)cn2)cc(OC)c1O | -13.0 | 11.1 | u | 18.4µM* | -4.7% | 0.0%
CCCNC(=O)c1cc(Cl)c(NC(=O)C2=C(C)OCCS2)cc1OC | -53.3* | u | u | u | -28.1% | x
CCN(C(=O)CCc1ccccc1)C1CCCCC1 | -12.5 | -9.6 | u | u | -1.2% | -3.2%
Cc1nc(C)n(CC(=O)N2CCCC(C(=O)c3ccc(Cl)cc3C)C2)n1 (stereo unspecified) | 5.1 | 6.0 | 0.411µM* | 18.4µM* | -3.8% | x
O=C(CSc1nc(-c2ccccc2)c(-c2ccccc2)o1)N1CCOCC1 | -7.3 | -12.9 | 29.1µM* | 16.4µM* | u | 5.9%
COc1nc(-c2ccccc2)cc(-c2ccc(OC)c(OC)c2)n1 | -18.8 | -22.2 | u | 20.6µM* | u | 0.0%
O=C(N/N=C/c1cc(Br)cc(Br)c1O)c1ccncc1 | 163.9 | 7.7 | 2.59µM* | 0.651µM* | u | 7.5%
O=C(CC(C(=O)O)c1ccc(Cl)cc1)c1ccccc1 (stereo unspecified) | 2.3 | -27.7 | 3.2% | -16.9% | 3.8% | 2.7%
COc1cc(C(=O)Nc2nc(-c3cccs3)cs2)cc(OC)c1OC | -77.5* | 5.4 | 23.1µM* | 13µM* | 13µM* | 10.9%
O=C(Nc1ccc(Br)cc1F)c1cnn2c1NC(=C1CC1)C=C2C(F)F | x | x | -15.2% | -13.9% | x | x
COc1ccccc1NC(=S)N(Cc1ccccc1)Cc1ccccn1 | -5.3 | -20.1 | u | u | -0.2% | 5.3%
Cc1nn2c(NCCCN3CCOCC3)c3c(nc2c1-c1ccccc1)CCC3 | u | -6.8 | u | u | u | -3.0%
O=C(COC(=O)c1ccc(O)cc1O)Nc1nnc(-c2ccccc2)o1 | 12.3 | -10.0 | -5.9% | 5.1% | 3.5% | -4.7%
CC(C)(C)c1ccc(CC(=O)N2CCC2(C)C(=O)Nc2cccc3ccccc23)cc1 (stereo unspecified) | 12.3 | x | u | u | x | x
C=CCn1c(SCC(=O)/C(C#N)=C(\C)N)nc2sc(CC)cc2c1=O | u | -3.8 | 20.6µM* | 20.6µM* | u | 2.9%
O=C(Nc1nnc(S(=O)(=O)N2CCOCC2)s1)c1ccc(Cl)cc1 | -11.5 | -9.4 | u | u | -5.7% | x
